Laboratory results from PubChem BioAssay (NCATS).
Results filed as inconclusive are left out. Entries that show only a call come without a potency. Values without a mark were called inactive. Active and inactive are the calls of the source. The call rests on the fitted dose curve; in most records, active means well fitted inhibition curve with a large enough effect; inconclusive means small, poorly fitted or top-dose-only effect; inactive means no such curve, though single readings can be large or run the other way.

Assay: NS1 protein of Zika virus - qHTS assay to identify small molecule inhibitors in human HEK 293 cells (AID 1347053); further: nearly all actives have a fitted effect of over 55% in size
Conditions: HEK293 ZIKV MR766 infection, NS1 TR-FRET, 24 h; series mostly up to 46.1 µM
Procedure, shortened: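 Readout was TR-FRET using paired anti-NS1 antibodies after 24 h infection of HEK 293 cells with ZIKV MR766 (MOI = 0.5). Compound preceded virus by 1 h; reduced signal reflects lower NS1 expression.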
With `O=C(CN1CCN(Cc2ccc3c(c2)OCO3)CC1)N1c2ccccc2Sc2ccccc21` the Potency was “inactive”.
With `NS(=O)(=O)Cc1noc2ccccc12` the Potency was “inactive”.
For `OC[C@H]1O[C@@H](Oc2ccc(O)cc2)[C@H](O)[C@@H](O)[C@@H]1O`, the Potency was “inactive”.
With `NCc1ccccc1Sc1ccccc1CO` the Potency was “inactive”.
In the case of `CCC1NC(=O)c2cc(S(N)(=O)=O)c(Cl)cc2N1` (stereo unspecified), the Potency is reported as “inactive”.
For `CC(=O)NO`, the Potency was “inactive”.
For `O=C(Nc1ccc([N+](=O)[O-])cc1)Nc1ccc([N+](=O)[O-])cc1`, the Potency was “inactive”.
For `C#C[C@]1(O)CC[C@H]2[C@@H]3CCC4=CC(=O)CC[C@@H]4[C@H]3CC[C@@]21CC`, the Potency was “inactive”.
In the case of `Cc1ncc(CO)c(C=O)c1O`, the Potency is reported as “inactive”.
For `COc1cc(C(=O)NCc2ccc(OCCN(C)C)cc2)cc(OC)c1OC`, the Potency was “inactive”.
With `Nc1ccc(S(=O)(=O)NCc2ccccc2)cc1` the Potency was “inactive”.
In the case of `CCCCCCCCCCCCSCCOCCO`, the Potency is reported as “inactive”.
With `O=C(O)CCNC(=O)c1ccccc1` the Potency was “inactive”.
With `OCc1ccccn1` the Potency was “inactive”.
With `NS(=O)(=O)c1ccc(Cl)c(S(N)(=O)=O)c1` the Potency was “inactive”.
For `CCCN(CCC)S(=O)(=O)c1ccc(C(=O)O)cc1`, the Potency was “inactive”.
For `CC1CCc2c(N3CCC(O)CC3)c(F)cc3c(=O)c(C(=O)O)cn1c23` (stereo unspecified), the Potency was “inactive”.
In the case of `CC(=O)NCCCCCC(=O)O`, the Potency is reported as “inactive”.
In the case of `COc1ccc2c(c1)c1c3n2CCN(C)C3=NCC1`, the Potency is reported as “inactive”.
With `CCN(CC)CCOc1ccccc1C(=O)CCc1ccccc1` the Potency was “inactive”.
For `CCN[C@@H]1C[C@H](N)[C@@H](OC2OC(CN)=CCC2N)[C@H](O)[C@H]1O[C@H]1OC[C@](C)(O)[C@H](NC)[C@H]1O` (stereo partly specified), the activity change, negative = inhibition was -23.1% [at 0.593 µM].
